Laboratory results published in PubChem BioAssay (NCATS).
Results filed as inconclusive are left out. Calls of active or inactive are those of the source. The call rests on the fitted dose curve; in most records, active means well fitted curve in the direction sought with a large enough effect; inconclusive means small, poorly fitted or top-dose-only effect, or another doubt; inactive means no such curve, though single readings can be large; an effect the other way counts as inactive or inconclusive.

How the values were obtained:
MKL-1 = assay: qHTS assay to identify novel small-molecules to repurpose for Merkel cell carcinoma treatment (AID 1296009); details: MCC and control cell lines, CellTiter-Glo viability, 72 h; series mostly up to 46 µM; further: nearly all actives have a fitted effect of over 60% in size
In short: (§1)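 CellTiter-Glo luminescence after 72 hr compound exposure at 37 degree celsius gave cell viability. Libraries NPC and MIPE were run as 8- and 11-point dose responses; RLUs normalized to DMSO (negative) and no-cell (cytotoxicity) controls.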

MKL-2 = assay: as above; details: MCC and control cell lines, CellTiter-Glo viability, 72 h; series mostly up to 46 µM
In short: as §1

UISO = assay: as above; details: MCC and control cell lines, CellTiter-Glo viability, 72 h; series mostly up to 46 µM
In short: as §1

WaGa = assay: as above; details: MCC and control cell lines, CellTiter-Glo viability, 72 h; series mostly up to 46 µM
In short: as §1

C33A = assay: Primary qHTS to identify gynecologic anti-cancer compounds using libraries of approved drugs and bioactive compounds (AID 1345084); details: Gynecologic cancer cell panel viability, ATPlite luminescence, 48 h; series mostly up to 57.5 µM; further: nearly all actives have a fitted effect of over 55% in size
In short: (§2)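 Cell viability after 48 h drug treatment, ATPlite luminescence readout; five doses.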

CASKI = assay: as above; details: Gynecologic cancer cell panel viability, ATPlite luminescence, 48 h; series mostly up to 57.5 µM
In short: as §2

Es-2 = assay: as above; details: Gynecologic cancer cell panel viability, ATPlite luminescence, 48 h; series mostly up to 57.5 µM
In short: as §2

HeLa = assay: as above; details: Gynecologic cancer cell panel viability, ATPlite luminescence, 48 h; series mostly up to 57.5 µM
In short: as §2

CAOV3 = assay: as above; details: Gynecologic cancer cell panel viability, ATPlite luminescence, 48 h; series mostly up to 57.5 µM
In short: as §2

NIH3T3 = assay: qHTS assay to identify novel small-molecules to repurpose for Merkel cell carcinoma treatment (AID 1296009); details: MCC and control cell lines, CellTiter-Glo viability, 72 h; at 44.8 µM (top of the series); further: nearly all actives have a fitted effect of over 60% in size
In short: as §1

Measured: Potency
Potency means the concentration at half of the fitted maximal effect.

CCCCCCCCCCCCCCCCO
not listed: CAOV3 | NIH3T3
inactive: all other assays above

NS(=O)(=O)c1ccc(Cl)c(S(N)(=O)=O)c1
not listed: CAOV3 | NIH3T3
inactive: all other assays above

CCCCCCCCOc1ccc(C(=O)c2ccccc2)c(O)c1
not listed: CAOV3 | NIH3T3
inactive: all other assays above

COc1cc(N)c(Cl)cc1C(=O)NC1CCN(Cc2ccccc2)CC1
not listed: CAOV3 | NIH3T3
inactive: all other assays above

CN(C)CCN1C(=O)c2ccccc2N(C)c2ccccc21
not listed: CAOV3 | NIH3T3
inactive: all other assays above

CN1CCN(C2=Nc3ccccc3Sc3ccc(Cl)cc32)CC1
not listed: WaGa | NIH3T3
inactive: all other assays above

O=C(Nc1cccc(C2=NCCN2)c1)Nc1cccc(C2=NCCN2)c1
not listed: CAOV3 | NIH3T3
inactive: all other assays above

CN1CCN(C2=Nc3cc(F)ccc3Cc3ccccc32)CC1
not listed: WaGa | NIH3T3
inactive: all other assays above

O=[N+]([O-])c1cccc(S(=O)(=O)NCCNS(=O)(=O)c2cccc([N+](=O)[O-])c2)c1
not listed: CAOV3 | NIH3T3
inactive: all other assays above

C=CCN1CCc2nc(N)sc2CC1
not listed: CAOV3 | NIH3T3
inactive: all other assays above

O=C(N/N=C/c1ccc([N+](=O)[O-])o1)c1ccc(O)cc1
inactive: HeLa
active: MKL-1 9.44 µM | MKL-2 10.6 µM | UISO 13.3 µM | WaGa 10.6 µM

NS(=O)(=O)c1cc(C(=O)O)cc(N2CCCC2)c1Oc1ccccc1
not listed: CAOV3 | NIH3T3
inactive: all other assays above

C=C[C@H]1CN2CC[C@H]1C[C@H]2[C@H](O)c1ccnc2ccc(OC)cc12
not listed: WaGa | NIH3T3
inactive: all other assays above

CCCCCCCCCCCCCC[N+](C)(C)Cc1ccccc1
active: MKL-1 6.68 µM | MKL-2 1.06 µM | UISO 6.68 µM | WaGa 7.5 µM | C33A 25.1 µM | CASKI 14.1 µM | HeLa 25.1 µM

CN1CCN(c2cc3c(cc2F)c(=O)c(C(=O)O)cn3-c2ccc(F)cc2)CC1
not listed: CAOV3 | NIH3T3
inactive: all other assays above

O=C1[C@H](CC[C@H](O)c2ccc(F)cc2)[C@@H](c2ccc(O)cc2)N1c1ccc(F)cc1
not listed: WaGa | NIH3T3
inactive: all other assays above

COc1cc(O)c(C(=O)c2ccccc2)cc1S(=O)(=O)O
not listed: WaGa | NIH3T3
inactive: all other assays above

COc1ccc(S(=O)(=O)N2c3ccc(Cl)cc3[C@@](O)(c3ccccc3Cl)[C@H]2C(=O)N2CCC[C@@H]2C(N)=O)cc1OC
not listed: CAOV3 | NIH3T3
inactive: all other assays above

CC(=O)Oc1ccc(C)cc1
not listed: CAOV3 | NIH3T3
inactive: all other assays above

O[C@@H](c1cc(C(F)(F)F)nc2c(C(F)(F)F)cccc12)[C@H]1CCCCN1
active: MKL-1 21.1 µM | MKL-2 2.99 µM | UISO 23.7 µM | C33A 28.2 µM | CAOV3 20 µM

CCN1/C(=C/C=C/c2sc3ccccc3[n+]2CC)Sc2ccccc21
active: MKL-1 0.366 µM | MKL-2 0.058 µM | UISO 0.366 µM | WaGa 0.82 µM | C33A 2.51 µM | Es-2 2.51 µM | HeLa 0.891 µM

CC(=O)OC[C@H]1O[C@@H](n2ncc(=O)[nH]c2=O)[C@H](OC(C)=O)[C@@H]1OC(C)=O
inactive: MKL-1 | MKL-2 | UISO | C33A | CAOV3 | HeLa

OCCOCCN1CCN(C2=Nc3ccccc3Sc3ccccc32)CC1
not listed: CAOV3 | NIH3T3
inactive: all other assays above

CCN(CC)CCOc1ccccc1C(=O)CCc1ccccc1
not listed: WaGa | CAOV3 | NIH3T3
inactive: all other assays above

CC(=C(CCOC(=O)C(C)C)SSC(CCOC(=O)C(C)C)=C(C)N(C=O)Cc1cnc(C)nc1N)N(C=O)Cc1cnc(C)nc1N
not listed: MKL-2
inactive: all other assays above

CC(=O)O[C@]1(C(C)=O)CC[C@H]2[C@@H]3C=C(Cl)C4=CC(=O)CC[C@]4(C)[C@H]3CC[C@@]21C
not listed: MKL-2 | NIH3T3
inactive: all other assays above

Cc1cc(CC(=O)O)c(C)n1-c1ccc(Cl)cc1
not listed: MKL-2
inactive: all other assays above

CCc1oc2ccccc2c1C(=O)c1cc(I)c(O)c(I)c1
not listed: UISO | NIH3T3
inactive: all other assays above

N/C(=N\N=C\c1ccc(Cl)cc1)N/N=C/c1ccc(Cl)cc1
not listed: MKL-2 | NIH3T3
inactive: all other assays above

O=S(c1cc(Cl)cc(Cl)c1O)c1cc(Cl)cc(Cl)c1O
not listed: WaGa | CAOV3 | NIH3T3
inactive: all other assays above

CC(=O)Nc1ccc(OCC(O)CNC(C)C)cc1 (centres undefined)
not listed: UISO | NIH3T3
inactive: all other assays above

CC(C)[N+](C)(C)CC(O)COc1cccc2ccccc12 (centres undefined)
not listed: WaGa | CAOV3 | NIH3T3
inactive: all other assays above

CC(C)(Cc1c[nH]c2ccccc12)NCC(O)COc1ccccc1C#N (centres undefined)
inactive: MKL-1 | MKL-2 | C33A | CASKI | Es-2 | HeLa

O=C(CCN1CCN2CCCC2C1)N1c2ccccc2Sc2ccc(Cl)cc21 (centres undefined)
not listed: MKL-2 | NIH3T3
inactive: all other assays above

O=C(CCCN1CC=C(n2c(=O)[nH]c3ccccc32)CC1)c1ccc(F)cc1
active: UISO 26.6 µM
not listed: WaGa | CAOV3 | NIH3T3
inactive: all other assays above

C[N+]1(C)CCC(=C(c2ccccc2)c2ccccc2)CC1
not listed: UISO | WaGa | NIH3T3
inactive: all other assays above

OC[C@H]1O[C@@H](Oc2ccc(O)cc2)[C@H](O)[C@@H](O)[C@@H]1O
not listed: WaGa | CAOV3 | NIH3T3
inactive: all other assays above

C[C@]12CCC(=O)C=C1C=C[C@@H]1[C@@H]2CC[C@@]2(C)[C@H]1CC[C@@]21CCC(=O)O1
inactive: MKL-1 | MKL-2 | C33A | CAOV3 | Es-2 | HeLa

C=C1c2cccc(O)c2C(O)=C2C(=O)[C@]3(O)C(O)=C(C(N)=O)C(=O)[C@@H](N(C)C)[C@@H]3[C@@H](O)[C@H]12
not listed: MKL-2
inactive: all other assays above

COc1ccc(CCN(C)CCCN2CCc3cc(OC)c(OC)cc3CC2=O)cc1OC
not listed: WaGa | CAOV3 | NIH3T3
inactive: all other assays above

CC(=O)OCC1=C(C(=O)O)N2C(=O)[C@@H](NC(=O)CSc3ccncc3)[C@H]2SC1
not listed: MKL-2 | WaGa | NIH3T3
inactive: all other assays above

CN1CCC[C@@H]1CCO[C@](C)(c1ccccc1)c1ccc(Cl)cc1
inactive: HeLa
active: MKL-1 23.7 µM | MKL-2 9.44 µM | UISO 21.1 µM

CCc1oc2ccccc2c1C(=O)c1cc(Br)c(O)c(Br)c1
inactive: MKL-1 | MKL-2 | C33A | CAOV3 | CASKI | Es-2

CCCCNc1ccc(C(=O)OCCOCCOCCOCCOCCOCCOCCOCCOCCOC)cc1
inactive: MKL-1 | MKL-2 | C33A | CAOV3 | CASKI | HeLa

CCN(CC)CCOc1ccc2c(c1)C(=O)c1cc(OCCN(CC)CC)ccc1-2
inactive: HeLa
active: MKL-1 13.3 µM | MKL-2 2.37 µM | WaGa 15 µM | C33A 17.8 µM

CN1CCc2cccc3c2[C@H]1Cc1ccc(O)c(O)c1-3
inactive: CASKI
active: MKL-1 1.33 µM | MKL-2 0.841 µM | WaGa 11.9 µM
